Screening results (PubChem)
CHRM4 antagonist = antagonists of human muscarinic M4 receptor (CHRM4); AID 624125; inhibition, % at 3 µM; hit rate 0.73% among 360,000; P08173; CHO-hM4 cells, ACh EC80, Fluo-8 calcium fluorescence;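 active = inhibition above its plate's cutoff, the mean inhibition of sample wells plus 3 SD, cut at about 27% in these data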;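 note: 0% = acetylcholine EC80 with DMSO and 100% = DMSO without agonist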
M1 ag = agonists of human M1 muscarinic receptor; P11229; hit rate 0.33% among 360,000; activation, % at 3 µM; CHO-K1 hM1, Fluo-8 calcium fluorescence, agonist mode; 0% DMSO, 100% acetylcholine EC100;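 active = activation above the run's mean compound activation plus 3 SD, cut at about 16% in these data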;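 note: peak over basal fluorescence ratio within a 140 s kinetic read after compound addition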
CHRM1 PAM = positive allosteric modulators of human M1 muscarinic receptor; P11229; CHO-K1 hM1, Fluo-8 calcium fluorescence, ACh EC20; 0% = ACh EC20, 100% = maximal ACh; activation, % at 3 µM; hit rate 0.088% among 360,000; in the data active = activation above about 19%, passing the limit was not always enough
CHRM1 antagonist = blocks human M1 muscarinic receptor; CHO-K1 hM1, Fluo-8 calcium fluorescence, ACh EC80 antagonist; P11229; inhibition, % at 3 µM; hit rate 1.3% among 360,000;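 active = percent inhibition above its own plate's cutoff, namely the mean of that plate's compound wells plus 3 SD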;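 note: peak over basal fluorescence ratio during 140 s after agonist addition; 0% = ACh EC80 plus DMSO and 100% = DMSO alone without agonist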
CHRM4 agonist = agonists of human muscarinic M4 receptor (CHRM4). hit rate 0.14% among 360,000. activation, % at 3 µM. AID 624127. CHO-K1 hM4/Gqi5, Fluo-8 calcium fluorescence; vehicle 0%, full acetylcholine response 100%. P08173;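 active = activation above the run mean over all test wells plus 3 SD, cut at about 32% in these data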;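 note: peak over basal fluorescence ratio per well then scaled between controls; 0% = DMSO wells and 100% = acetylcholine at EC100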
CHRM4 PAM = positive allosteric modulators of human muscarinic M4 receptor; P08173; CHO-K1 hM4/Gqi5, Fluo-8 calcium fluorescence, ACh EC20; 0% = ACh EC20, 100% = maximal ACh; activation, % at 3 µM; hit rate 0.4% among 360,000;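 active = activation above its plate's cutoff, the mean activation of sample wells plus 3 SD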
Numbers without * were called inactive; . = not tested or not shown. A selection: hits, their analogues and other compounds. The true share with any hit is near 2.2%.

SMILES	CHRM4 antagonist	M1 ag	CHRM1 PAM	CHRM1 antagonist	CHRM4 agonist	CHRM4 PAM
COCC1CCN(C(=O)c2cc(COc3cccc4cnccc34)on2)CC1	-2	2	-6	11	14	-7
CCc1cccc(C)c1NC(=O)c1ccccc1	5	-3	-16	15	10	-11
NS(=O)(=O)c1ccc(CCNC(=O)c2cc(-c3cccs3)nc3ccccc23)cc1	16	-6	-13	16	17	-15
COc1cc(/C=c2/sc3nc(-c4ccccc4)c(-c4ccccc4)n3c2=O)cc(OC)c1OC	-11	-3	-1	-2	1	6
CC(=O)Nc1c(O)nc(SCC(=O)Nc2cccc(C)c2)[nH]c1=O	-3	1	14	-13	2	42*
O=C(CNC(=O)c1ccccc1)N=Nc1c(O)[nH]c2ccc(Br)cc12	4	-3	6	-8	2	4
CC1=NN(C(N)=S)C(=O)C1N=Nc1ccccc1C(=O)O (configuration not stated)	-2	0	1	-3	-1	-1
COC(=O)[C@H](CC(C)C)NC(=O)/C=C/[C@H]1O[C@@H](n2cc(C)c(=O)[nH]c2=O)C[C@@H]1O	0	0	-9	-2	1	0
O=C(NN=C1CCCCCC1)c1cccnc1	-2	-6	-5	2	2	0
CCN(C(=O)COC(=O)c1ccccc1Oc1ccccc1)c1c(N)n(Cc2ccccc2)c(=O)[nH]c1=O	-6	-1	5	3	2	25*
O=C(O)c1cccc(Cn2c(Cl)c(/C=N/NC(=O)c3cccc(O)c3)sc2=O)c1	33*	-3	-4	-15	0	12
COC(=O)[C@@]1(Sc2ccc(C)cc2)CC(=O)N(c2ccccc2)[C@@H]1c1ccccc1	40*	.	.	.	18	-13
CCC(Oc1ccccc1)C(=O)NCc1ccc(S(N)(=O)=O)cc1 (configuration not stated)	-3	-2	8	-10	1	20*
COc1ccc(S(=O)(=O)N2CCN(C(=O)c3ccccn3)CC2)cc1	-2	-3	1	-3	1	4
COc1ccc(-n2c(-c3cccc(OC)c3)nc(=S)c3c2CCCC3)cc1	19	-15	-35	60*	0	-13
CCN(CC)CCCNc1nc2cc(OC)c(OC)cc2c2nc(-c3ccccc3)nn12	-4	-3	10	-13	2	17*
Cc1nc2c(OCc3ccc(C#N)cc3)cccn2c1N(C)Cc1cccs1	20	-2	-25	45*	11	-13
Cc1ccc(C(C)C)c(OCCCCCN2CCOCC2)c1	22	-12	-36	69*	1	-20
O=C(Nc1ccc2ncccc2c1)c1cccc(Br)c1	-3	-1	18	-20	2	7
CC(C)(CC(=O)N1CCN(c2ccc(Cl)cc2)CC1)CC1=NS(=O)(=O)c2ccccc2N1	26*	1	-8	30*	22	-18
CC(=O)Nc1ccc(/C=N/N2C(=O)NC(C)(c3ccc(OC(F)F)cc3)C2=O)cc1 (configuration not stated)	17	27*	-1	12	10	0
Cc1ccccc1OC(C)C(=O)Nc1ccc(S(=O)(=O)N2CCCC2)cc1 (configuration not stated)	-8	-4	-23	89*	6	-1
CN(C)Cc1csc(NC(=O)Nc2ccccc2Oc2ccccc2)n1	-8	2	-6	1	6	0
CCc1c(C2(O)CCCCC2)[nH]c2cc(C(F)(F)F)ccc12	42*	-13	-28	23	1	-16
CC(=O)Nc1ccc(NC(=O)CN(C)CC(=O)Nc2ccccc2Br)cc1	11	-4	-14	38*	18	-16
COc1ccc(C(=O)NCc2nc3ccccc3[nH]2)cc1OC	0	-1	4	-9	2	4
O=C1NC[C@@H](CCCCN2CCN(CC3CCCCC3)C(=O)C2=O)N(Cc2ccccc2)C1=O	-3	.	.	.	0	0
CCO[C@H]1OC(C(=O)N2CCN(Cc3ccccc3)CC2)=C[C@@H](c2ccc(C(F)(F)F)cc2)[C@@H]1CCCO	-7	-2	5	3	1	17
